Experimental data as given in PMC7862700, “An all-to-all approach to the identification of sequence-specific readers for epigenetic DNA modifications on cytosine”.

biological target: T1, ELF5 (Homo sapiens, UniProt Q9UKW6-2 1-255); test: DAPPL (digital affinity profiling via proximity ligation, sequencing); 10 mM Tris-HCl pH 7.5, 50 mM NaCl, 1 mM DTT, 4% glycerol, room temperature, 30 min; GST-TFs on glutathione beads, 16-mer random dsDNA library, 0.1% formaldehyde crosslink after washing; high values mean tight binding; details: protein: recombinant; tags: N-terminal GST; dsDNA, one strand shown
T1 sequence: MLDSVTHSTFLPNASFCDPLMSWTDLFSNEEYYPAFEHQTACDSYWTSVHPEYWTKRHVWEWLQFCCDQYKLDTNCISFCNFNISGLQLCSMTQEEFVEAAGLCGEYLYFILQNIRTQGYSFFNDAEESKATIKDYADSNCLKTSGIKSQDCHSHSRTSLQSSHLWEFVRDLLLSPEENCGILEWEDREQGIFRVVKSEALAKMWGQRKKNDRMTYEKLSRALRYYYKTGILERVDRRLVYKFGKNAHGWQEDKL
Summary of the method: (§1)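 Beads coated with glutathione captured GST-fused human transcription factors that had been expressed in yeast, and the factors were then given DNA barcodes and pooled with a tag-only sample. The pools were incubated with 200 nmole of a random double-stranded 16-mer DNA library in Tris/NaCl/DTT/glycerol buffer for 30 min at room temperature, washed, crosslinked with 0.1% formaldehyde and proximity-ligated with BsaI/T4 ligase at 37 °C for 1 h. PCR amplification and Illumina NextSeq500 sequencing came last. Binding signal is each hexamer's read frequency for a factor divided by its frequency for the tag-only sample.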

Sequence	binding signal
CACTAA	1.14 fold enrichment (6-mer frequency, TF over GST control)
CCGCCT	1.84 fold enrichment (6-mer frequency, TF over GST control)
AATGTC	1.38 fold enrichment (6-mer frequency, TF over GST control)
CGATTT	1.13 fold enrichment (6-mer frequency, TF over GST control)
CGTTCG	1.26 fold enrichment (6-mer frequency, TF over GST control)
CTATAT	1.4 fold enrichment (6-mer frequency, TF over GST control)
TCGCTC	1.25 fold enrichment (6-mer frequency, TF over GST control)
AAAACC	1.19 fold enrichment (6-mer frequency, TF over GST control)
TTTTGG	1.34 fold enrichment (6-mer frequency, TF over GST control)
TATTCC	1.99 fold enrichment (6-mer frequency, TF over GST control)
ACGTCC	1.77 fold enrichment (6-mer frequency, TF over GST control)
ATACCC	1.18 fold enrichment (6-mer frequency, TF over GST control)
ATTCTA	1.15 fold enrichment (6-mer frequency, TF over GST control)
AACTTT	1.3 fold enrichment (6-mer frequency, TF over GST control)
ATCTAA	1.17 fold enrichment (6-mer frequency, TF over GST control)
TAAATT	1.19 fold enrichment (6-mer frequency, TF over GST control)
CCCGAC	1.38 fold enrichment (6-mer frequency, TF over GST control)
ATGAGC	1.12 fold enrichment (6-mer frequency, TF over GST control)
GCGATG	1.17 fold enrichment (6-mer frequency, TF over GST control)
CTCTGG	1.21 fold enrichment (6-mer frequency, TF over GST control)

Sequence	binding signal
TCATAT	1.19 fold enrichment (6-mer frequency, TF over GST control)
AAAGCA	1.07 fold enrichment (6-mer frequency, TF over GST control)
TAACAA	1.14 fold enrichment (6-mer frequency, TF over GST control)
TTCTAT	1.3 fold enrichment (6-mer frequency, TF over GST control)
TGTTTC	2.08 fold enrichment (6-mer frequency, TF over GST control)
TTGCGA	1.12 fold enrichment (6-mer frequency, TF over GST control)
ACAATT	1.32 fold enrichment (6-mer frequency, TF over GST control)
AATTAC	1.33 fold enrichment (6-mer frequency, TF over GST control)
CAATCC	1.21 fold enrichment (6-mer frequency, TF over GST control)
GTCTCC	1.4 fold enrichment (6-mer frequency, TF over GST control)
TTTTGC	1.27 fold enrichment (6-mer frequency, TF over GST control)
TGGCTT	1.18 fold enrichment (6-mer frequency, TF over GST control)
CTACAT	1.53 fold enrichment (6-mer frequency, TF over GST control)
CATCTC	1.22 fold enrichment (6-mer frequency, TF over GST control)
AAAGAC	1.03 fold enrichment (6-mer frequency, TF over GST control)
ATACCT	1.04 fold enrichment (6-mer frequency, TF over GST control)
GGCCTT	1.06 fold enrichment (6-mer frequency, TF over GST control)
TCAACC	1.07 fold enrichment (6-mer frequency, TF over GST control)
TTCTCA	1.23 fold enrichment (6-mer frequency, TF over GST control)
ATCTCG	1.28 fold enrichment (6-mer frequency, TF over GST control)

biological target: T2, ETV3 (Homo sapiens, UniProt P41162-2 1-143); test: as above; details: protein: recombinant; tags: N-terminal GST; dsDNA, one strand shown
T2 sequence: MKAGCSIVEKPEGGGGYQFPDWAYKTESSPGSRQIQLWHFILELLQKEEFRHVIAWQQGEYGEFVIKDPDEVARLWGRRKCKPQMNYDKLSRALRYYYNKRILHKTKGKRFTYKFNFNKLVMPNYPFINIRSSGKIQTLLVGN
Summary of the method: as §1

Sequence	binding signal
CACTAA	1.07 fold enrichment (6-mer frequency, TF over GST control)
CCGCCT	1.64 fold enrichment (6-mer frequency, TF over GST control)
AATGTC	1.23 fold enrichment (6-mer frequency, TF over GST control)
CGATTT	1.18 fold enrichment (6-mer frequency, TF over GST control)
CGTTCG	1.19 fold enrichment (6-mer frequency, TF over GST control)
CTATAT	1.5 fold enrichment (6-mer frequency, TF over GST control)
TCGCTC	1.11 fold enrichment (6-mer frequency, TF over GST control)
AAAACC	1.08 fold enrichment (6-mer frequency, TF over GST control)
TTTTGG	1.36 fold enrichment (6-mer frequency, TF over GST control)
TATTCC	1.64 fold enrichment (6-mer frequency, TF over GST control)
ACGTCC	1.61 fold enrichment (6-mer frequency, TF over GST control)
ATACCC	1.18 fold enrichment (6-mer frequency, TF over GST control)
ATTCTA	1.2 fold enrichment (6-mer frequency, TF over GST control)
AACTTT	1.4 fold enrichment (6-mer frequency, TF over GST control)
ATCTAA	1.24 fold enrichment (6-mer frequency, TF over GST control)
TAAATT	1.21 fold enrichment (6-mer frequency, TF over GST control)
CCCGAC	1.25 fold enrichment (6-mer frequency, TF over GST control)
ATGAGC	1.34 fold enrichment (6-mer frequency, TF over GST control)
GCGATG	1.28 fold enrichment (6-mer frequency, TF over GST control)
CTCTGG	1.31 fold enrichment (6-mer frequency, TF over GST control)

Sequence	binding signal
TCATAT	1.26 fold enrichment (6-mer frequency, TF over GST control)
AAAGCA	1.07 fold enrichment (6-mer frequency, TF over GST control)
TAACAA	1.19 fold enrichment (6-mer frequency, TF over GST control)
TTCTAT	1.33 fold enrichment (6-mer frequency, TF over GST control)
TGTTTC	1.83 fold enrichment (6-mer frequency, TF over GST control)
TTGCGA	1.08 fold enrichment (6-mer frequency, TF over GST control)
ACAATT	1.27 fold enrichment (6-mer frequency, TF over GST control)
AATTAC	1.26 fold enrichment (6-mer frequency, TF over GST control)
CAATCC	1.19 fold enrichment (6-mer frequency, TF over GST control)
GTCTCC	1.52 fold enrichment (6-mer frequency, TF over GST control)
TTTTGC	1.15 fold enrichment (6-mer frequency, TF over GST control)
TGGCTT	1.18 fold enrichment (6-mer frequency, TF over GST control)
CTACAT	1.44 fold enrichment (6-mer frequency, TF over GST control)
CATCTC	1.29 fold enrichment (6-mer frequency, TF over GST control)
AAAGAC	1.01 fold enrichment (6-mer frequency, TF over GST control)
ATACCT	1.11 fold enrichment (6-mer frequency, TF over GST control)
GGCCTT	1.11 fold enrichment (6-mer frequency, TF over GST control)
TCAACC	1.16 fold enrichment (6-mer frequency, TF over GST control)
TTCTCA	1.34 fold enrichment (6-mer frequency, TF over GST control)
ATCTCG	1.29 fold enrichment (6-mer frequency, TF over GST control)

biological target: ETV6 (Homo sapiens, UniProt P41212 1-452); test: as above; details: protein: recombinant; tags: N-terminal GST; dsDNA, one strand shown
Summary of the method: as §1

ETV6, sequence (P41212 whole entry): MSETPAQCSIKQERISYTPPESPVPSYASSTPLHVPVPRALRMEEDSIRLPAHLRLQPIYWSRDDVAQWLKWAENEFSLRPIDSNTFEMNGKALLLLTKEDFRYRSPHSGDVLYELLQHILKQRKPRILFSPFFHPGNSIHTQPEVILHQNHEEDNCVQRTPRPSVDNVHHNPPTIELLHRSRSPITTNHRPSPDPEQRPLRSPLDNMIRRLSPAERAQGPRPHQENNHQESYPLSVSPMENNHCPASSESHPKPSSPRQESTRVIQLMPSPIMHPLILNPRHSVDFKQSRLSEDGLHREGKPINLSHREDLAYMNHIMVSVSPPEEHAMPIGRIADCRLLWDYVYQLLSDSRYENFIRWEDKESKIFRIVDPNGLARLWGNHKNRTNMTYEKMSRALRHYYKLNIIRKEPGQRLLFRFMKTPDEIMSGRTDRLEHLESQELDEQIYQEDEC

Sequence	binding signal
CACTAA	1.12 fold enrichment (6-mer frequency, TF over GST control)
CCGCCT	1.64 fold enrichment (6-mer frequency, TF over GST control)
AATGTC	1.21 fold enrichment (6-mer frequency, TF over GST control)
CGATTT	1.22 fold enrichment (6-mer frequency, TF over GST control)
CGTTCG	1.29 fold enrichment (6-mer frequency, TF over GST control)
CTATAT	1.43 fold enrichment (6-mer frequency, TF over GST control)
TCGCTC	1.28 fold enrichment (6-mer frequency, TF over GST control)
AAAACC	1.19 fold enrichment (6-mer frequency, TF over GST control)
TTTTGG	1.42 fold enrichment (6-mer frequency, TF over GST control)
TATTCC	1.67 fold enrichment (6-mer frequency, TF over GST control)
ACGTCC	1.74 fold enrichment (6-mer frequency, TF over GST control)
ATACCC	1.09 fold enrichment (6-mer frequency, TF over GST control)
ATTCTA	1.15 fold enrichment (6-mer frequency, TF over GST control)
AACTTT	1.22 fold enrichment (6-mer frequency, TF over GST control)
ATCTAA	1.17 fold enrichment (6-mer frequency, TF over GST control)
TAAATT	1.28 fold enrichment (6-mer frequency, TF over GST control)
CCCGAC	1.42 fold enrichment (6-mer frequency, TF over GST control)
ATGAGC	1.24 fold enrichment (6-mer frequency, TF over GST control)
GCGATG	1.18 fold enrichment (6-mer frequency, TF over GST control)
CTCTGG	1.39 fold enrichment (6-mer frequency, TF over GST control)

Sequence	binding signal
TCATAT	1.24 fold enrichment (6-mer frequency, TF over GST control)
AAAGCA	1.05 fold enrichment (6-mer frequency, TF over GST control)
TAACAA	1.15 fold enrichment (6-mer frequency, TF over GST control)
TTCTAT	1.28 fold enrichment (6-mer frequency, TF over GST control)
TGTTTC	1.95 fold enrichment (6-mer frequency, TF over GST control)
TTGCGA	1.11 fold enrichment (6-mer frequency, TF over GST control)
ACAATT	1.25 fold enrichment (6-mer frequency, TF over GST control)
AATTAC	1.38 fold enrichment (6-mer frequency, TF over GST control)
CAATCC	1.22 fold enrichment (6-mer frequency, TF over GST control)
GTCTCC	1.51 fold enrichment (6-mer frequency, TF over GST control)
TTTTGC	1.49 fold enrichment (6-mer frequency, TF over GST control)
TGGCTT	1.29 fold enrichment (6-mer frequency, TF over GST control)
CTACAT	1.43 fold enrichment (6-mer frequency, TF over GST control)
CATCTC	1.26 fold enrichment (6-mer frequency, TF over GST control)
AAAGAC	1.16 fold enrichment (6-mer frequency, TF over GST control)
ATACCT	1.07 fold enrichment (6-mer frequency, TF over GST control)
GGCCTT	1.04 fold enrichment (6-mer frequency, TF over GST control)
TCAACC	1.22 fold enrichment (6-mer frequency, TF over GST control)
TTCTCA	1.26 fold enrichment (6-mer frequency, TF over GST control)
ATCTCG	1.3 fold enrichment (6-mer frequency, TF over GST control)
